This note sets out measurements from PubChem BioAssay (Tox21).

Where “and” joins values, the source holds several entries; their conditions need not be identical. Identical values can stand only once. Results filed as inconclusive are left out. More than one record can exist for a structure, and the calls need not agree. Calls of active or inactive are those of the source. Calls come from the whole dose curve; as a rule, active = well fitted curve in the direction sought with a large enough effect in the repeat runs; inconclusive = weak or mixed curves; inactive = no such curve, though single readings can be large; an effect the other way counts as inactive or inconclusive.

Assay [1] can be described thus: Human pregnane X receptor (PXR) small molecule agonists, qHTS cell viability counter screen (AID 1346977). Note: nearly all actives have a fitted effect of over 50% in size. Note: potency is the fitted concentration of half-maximal effect. The essentials: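 Tox21 qHTS format; PXR-Luc HepG2, 2,000/well, charcoal-stripped FBS 5%. Cpd exposure 24hr. Read: CellTiter-Fluor fluorescence, multiplexed with luciferase.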
The nature of assay [2]: Caspase-3/7 induction in HepG2 cells by small molecules, qHTS assay (AID 1346978). Note: nearly all actives have a fitted effect of over 15% in size. The essentials:
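Wild-type HepG2 cells (2,000/well) were settled 5 h at 37 C, 5% CO2, then exposed to compounds in DMSO for 17 h. Caspase-3/7 activity was read by luminescence 30 min after adding Caspase-Glo 3/7 reagent at room temperature.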
(In general: Quantitative high-throughput screening tests each substance at several concentrations.)

Assay [3] is described as follows: Caspase-3/7 induction in CHO-K1 cells by small molecules, qHTS cell viability counter screen (AID 1346979). Note: nearly all actives have a fitted effect of over 35% in size. Note: potency is the fitted concentration of half-maximal effect. The essentials:
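CellTiter-Fluor viability check, qHTS format: wild-type CHO-K1, 16hr compound treatment, 1hr reagent incubation, fluorescence read.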

Assay [4] can be described thus: Caspase-3/7 induction in CHO-K1 cells by small molecules, qHTS assay (AID 1346980). Note: nearly all actives have a fitted effect of over 15% in size. The essentials:
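Wild-type cells were seeded at 1,500 per well and settled 5 hr at 37 C, 5% CO2, then exposed to DMSO-dissolved compounds for 17 hr. Caspase-Glo 3/7 reagent was added, and luminescence was read after 30min at room temperature.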

The nature of assay [5]: Caspase-3/7 induction in HepG2 cells by small molecules, qHTS cell viability counter screen (AID 1346981). Note: nearly all actives have a fitted effect of over 30% in size. Note: potency is the fitted concentration of half-maximal effect. The method in brief:
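The parent HepG2 line is plated at 2,000 cells per well and rested 5 hr before compound pinning from DMSO stocks. Following a 16-hr treatment at 37 C, a fluorogenic live-cell substrate (CellTiter-Fluor) reports viability after 1 hr.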

Assay [6] has as its target Nuclear receptor subfamily 1 group I member 2 (Homo sapiens) (UniProt O75469). Nature of the assay: Human pregnane X receptor (PXR) small molecule agonists, qHTS assay (AID 1346982). Note: nearly all actives have a fitted effect of over 35% in size. Note: potency is the fitted concentration of half-maximal effect. The method in brief: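 After plating in 5% charcoal-stripped FBS and a 5 hr rest, PXR-Luc HepG2 cells received compounds in DMSO. Following 24 hr at 37 C, ONE-Glo was added and light output read.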

Assay [7] deals with Nuclear receptor subfamily 1 group I member 2 (Rattus norvegicus) (UniProt Q9R1A7). Nature of the assay: Rat pregnane X receptor (rPXR) activation by small molecules, qHTS assay (AID 1346983). Note: nearly all actives have a fitted effect of over 20% in size. Note: potency is the fitted concentration of half-maximal effect. The settings on record: rPXR luciferase reporter cells, One-Glo luminescence, 24 h; max activation: stronger effect = higher value. The essentials:
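Cell-based rPXR luciferase reporter assay, 2,000 cells per well, rested 5hr at 37 C before compound addition in DMSO, then 24 hr at 37 C. One-Glo reagent was added and luminescence read after 30 min at room temperature.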

Assay [8] deals with Nuclear receptor subfamily 1 group I member 2 (Homo sapiens) (UniProt O75469). The experiment in a line: CYP3A4 induction through human pregnane X receptor (PXR) by small molecules, qHTS assay (AID 1346984). Note: nearly all actives have a fitted effect of over 40% in size. The essentials:
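Human PXR activation is tracked via CYP3A4 promoter-luciferase in DPX-2 (HepG2) cells. Compounds treat cells for 24hr at 37C, and luminescence is read after One-Glo.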

For assay [9] the target is unchanged. Nature of the assay: Human pregnane X receptor (PXR) activation by small molecules, qHTS assay (AID 1346985). Note: nearly all actives have a fitted effect of over 40% in size. The method in brief:
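DPX-2 cells (HepG2 co-transfected with a PXR response element and a CYP3A4-promoter luciferase construct) were seeded at 2,000 per well, rested 5 hr at 37C, then exposed to DMSO-dissolved compounds for 24 hr. Activation was read as luciferase luminescence.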

In assay [10] the target is Cytochrome P450 2D6 (Homo sapiens) (UniProt P10635). Nature of the assay: Cytochrome P450 Family 2 Subfamily D Member 6 (CYP2D6) small molecule antagonists: luciferase reporter qHTS assay (AID 1671196). Note: nearly all actives have a fitted effect of over 50% in size. Note: potency is the fitted concentration of half-maximal effect. The method in brief: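 Quantitative HTS of Tox21 chemicals against CYP2D6 using a luminescent proluciferin substrate. After NADPH addition, 1 h room-temperature reaction; luminescence recorded 20 min post detection reagent.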
% is set by controls: 0 for no effect and ±100 for the full control effect.

Nuclear receptor subfamily 1 group I member 2 (Homo sapiens), sequence (O75469 whole entry, looked up): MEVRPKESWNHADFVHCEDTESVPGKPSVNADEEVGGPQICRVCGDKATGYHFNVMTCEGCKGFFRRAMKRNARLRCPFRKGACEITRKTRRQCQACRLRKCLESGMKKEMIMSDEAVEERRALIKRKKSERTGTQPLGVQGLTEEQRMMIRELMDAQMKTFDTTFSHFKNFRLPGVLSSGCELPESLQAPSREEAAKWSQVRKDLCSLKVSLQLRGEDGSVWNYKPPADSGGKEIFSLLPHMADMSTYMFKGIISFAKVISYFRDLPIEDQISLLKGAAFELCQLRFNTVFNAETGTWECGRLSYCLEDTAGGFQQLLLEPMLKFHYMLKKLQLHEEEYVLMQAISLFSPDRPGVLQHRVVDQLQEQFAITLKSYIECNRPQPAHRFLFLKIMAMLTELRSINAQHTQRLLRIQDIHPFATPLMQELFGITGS
Cytochrome P450 2D6 (Homo sapiens), sequence (P10635 whole entry, looked up): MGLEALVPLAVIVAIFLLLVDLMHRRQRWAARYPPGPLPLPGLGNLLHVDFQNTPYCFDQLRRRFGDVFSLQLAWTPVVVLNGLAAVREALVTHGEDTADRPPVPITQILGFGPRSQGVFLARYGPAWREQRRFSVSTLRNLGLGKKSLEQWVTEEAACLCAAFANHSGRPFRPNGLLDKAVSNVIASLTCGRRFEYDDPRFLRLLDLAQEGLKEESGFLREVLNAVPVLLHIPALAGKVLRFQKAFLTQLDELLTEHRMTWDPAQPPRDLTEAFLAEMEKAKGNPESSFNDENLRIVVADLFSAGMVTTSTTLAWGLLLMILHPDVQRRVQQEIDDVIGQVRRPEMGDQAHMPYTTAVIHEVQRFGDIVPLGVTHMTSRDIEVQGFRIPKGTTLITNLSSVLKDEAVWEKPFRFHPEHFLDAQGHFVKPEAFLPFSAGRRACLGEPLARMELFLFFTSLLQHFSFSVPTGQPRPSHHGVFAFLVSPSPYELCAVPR
Nuclear receptor subfamily 1 group I member 2 (Rattus norvegicus), sequence (Q9R1A7 whole entry, looked up): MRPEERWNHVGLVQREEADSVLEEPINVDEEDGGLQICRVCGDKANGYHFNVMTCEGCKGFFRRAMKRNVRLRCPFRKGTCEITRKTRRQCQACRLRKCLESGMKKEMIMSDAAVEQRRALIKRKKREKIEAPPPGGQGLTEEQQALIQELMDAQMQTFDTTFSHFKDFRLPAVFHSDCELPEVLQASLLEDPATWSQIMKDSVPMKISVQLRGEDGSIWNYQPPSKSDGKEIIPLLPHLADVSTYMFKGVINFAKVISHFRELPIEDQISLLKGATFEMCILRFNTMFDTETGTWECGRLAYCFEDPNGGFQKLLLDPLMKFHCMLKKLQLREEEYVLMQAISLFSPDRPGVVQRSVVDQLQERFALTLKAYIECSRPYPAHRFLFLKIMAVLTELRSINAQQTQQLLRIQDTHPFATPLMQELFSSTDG

For `CCCCCCCCCCC=CC1CC(=O)OC1=O` (stereo unspecified), the Potency entry in assay [1], in assay [2], in [3], in assay [4], in [5] and in assay [6] was “inactive” each time.
`OC[C@@H](O)[C@H](O)[C@H](O)[C@@H](O)CO`: the Potency entry in assay [1], in assay [2], in assay [3], in assay [4], in assay [5] and in assay [6] was “inactive” each time. The Potency entry in [10] was “inactive”. Also, the max activation in assay [7] is -0.0445% (inactive) and -4.34% (inactive). Besides, the call in assay [8] and in assay [9] was inactive.
Take `O=C1O[C@H](CO)[C@@H](O)[C@H](O)[C@H]1O`: the Potency entry in assay [1], in [2], in [3], in assay [4], in assay [5] and in assay [6] was “inactive” throughout. Moreover, the Potency result in [10] was “inactive”. The max activation in assay [7] was 1.43% (inactive). Besides, the result in assay [8] and in assay [9] was inactive.
Turning to `C[C@@H]1O[C@@H](OC[C@H]2O[C@@H](Oc3c(-c4ccc(O)c(O)c4)oc4cc(O)cc(O)c4c3=O)[C@H](O)[C@@H](O)[C@@H]2O)[C@H](O)[C@H](O)[C@H]1O`, the Potency entry in assay [1], in assay [2], in assay [3], in [4], in [5] and in assay [6] was “inactive” in each case. Besides, in assay [10], the Potency result is “inactive”. In addition, the max activation in [7] is -1.22% (inactive). Also, the result in assay [8] and in assay [9] was inactive.
As to `CC1=C(/C=C/C(C)=C/C=C/C(C)=C/CO)C(C)(C)CCC1`, the Potency result in [1], in assay [2], in assay [4] and in assay [5] was “inactive” in each case. Further, the Potency was 69.4 µM (active) in assay [3]; 55.1 µM (active) and 32.3 µM (active) in assay [6].
Turning to `Cc1cc(O)cc(C)c1Cl`, the Potency result in assay [1], in assay [2], in assay [3], in assay [4], in assay [5] and in [6] was “inactive” each time. The Potency entry in assay [10] was “inactive”. The max activation in assay [7] is -1.35% (inactive). Moreover, the result in [8] and in [9] was inactive.
As to `CCCCCCOC(C)=O`, the Potency entry in assay [1], in assay [2], in assay [3], in assay [4], in [5] and in assay [6] was “inactive” throughout. Moreover, the Potency entry in assay [10] is “inactive”.
`Cn1c([N+](=O)[O-])cnc1COC(N)=O`: the Potency entry in [1], in assay [2], in [3], in [4], in assay [5] and in [6] was “inactive” in each case. Besides, in assay [10], the Potency result is “inactive”.
For `CCCCC(CC)COC(=O)/C=C\C(=O)OCC(CC)CCCC` (stereo unspecified), the Potency entry in assay [1], in [2], in [3], in assay [4], in assay [5] and in assay [10] was “inactive” each time. The Potency in assay [6] was 48.5 µM (active) and inactive.
Turning to `CC(C)NCC(O)COc1cccc2ccccc12` (stereo unspecified), the Potency in assay [1] was 39.8 µM (active). For the same compound, the Potency entry in [2], in [3], in assay [4] and in assay [5] was “inactive” in each case.
As to `C[C@@H](O)[C@H]1C(=O)N2C(C(=O)O)=C(S[C@@H]3CN[C@H](C(=O)N(C)C)C3)[C@H](C)[C@H]12`, the Potency entry in assay [1], in assay [2], in [3], in assay [4], in assay [5] and in assay [6] was “inactive” in each case. Also, in assay [7], the max activation is -2.7% (inactive). Besides, the call in assay [8] and in assay [9] was inactive. Besides, the Potency in [10] is 17.4 µM (active) and inactive.
Take `Oc1ccc(OCc2ccccc2)cc1`: the Potency entry in [1], in assay [2], in assay [3], in [4] and in assay [5] was “inactive” throughout. The Potency in assay [6] is 30 µM (active). Also, in assay [7], the max activation was -0.536% (inactive). In addition, the outcome in assay [8] was inactive.
In the case of `CC1(C)O[C@@H]2C[C@H]3[C@@H]4C[C@H](F)C5=CC(=O)CC[C@]5(C)[C@H]4[C@@H](O)C[C@]3(C)[C@]2(C(=O)CO)O1`, the Potency entry in assay [1], in [2], in [3], in [4], in [5] and in [10] was “inactive” each time. Further, in assay [6], the Potency was 11.9 µM (active). Besides, the call in assay [9] was inactive.
On to `CN(CCOc1ccc(CC2SC(=O)NC2=O)cc1)c1ccccn1` (stereo unspecified), for which the Potency result in assay [1], in assay [2], in [3], in assay [4] and in [5] was “inactive” each time. The Potency in assay [6] was 54.2 µM (active) and inactive. For the same compound, in assay [7], the max activation was -1.4% (inactive). Moreover, the result in assay [9] was inactive.
Consider `CC1Cc2ccccc2N1NC(=O)c1ccc(Cl)c(S(N)(=O)=O)c1` (stereo unspecified), for which the Potency entry in assay [1], in assay [2], in assay [3], in assay [4] and in assay [5] was “inactive” each time. For the same compound, in assay [6], the Potency was 30.6 µM (active) and 9.44 µM (active). For the same compound, the max activation in assay [7] was -2.07% (inactive). Besides, the compound was classed as inactive in assay [8] and in assay [9].
For the compound `NS(=O)(=O)c1cc2c(cc1Cl)NC=NS2(=O)=O`, the Potency entry in [1], in assay [2], in [3], in assay [4] and in assay [5] was “inactive” each time.
In the case of `O=C(c1cc(O)c(O)c(O)c1)c1ccc(O)c(O)c1O`, the Potency in assay [1] is 39.8 µM (active) and 61.1 µM (active); in assay [3], 48.4 µM (active) and 54.5 µM (active) and 29.8 µM (active); in assay [5] it was 54.3 µM (active) and 30.6 µM (active); in assay [10], 31.6 µM (active) and inactive. Further, the Potency result in assay [2], in assay [4] and in assay [6] was “inactive” each time.
For `CC#C[C@]1(O)CC[C@H]2[C@@H]3CCC4=CC(=O)CCC4=C3[C@@H](c3ccc(N(C)C)cc3)C[C@@]21C`, the Potency result in assay [1], in [2] and in assay [4] was “inactive” in each case. In addition, the Potency in assay [3] was 30.6 µM (active); in assay [5] it was 30.6 µM (active); in [6], 48.6 µM (active) and 23.7 µM (active); in assay [7] it was 10 µM (active); in assay [10], 63.3 µM (active) and 38.9 µM (active). In assay [8], the call was inactive.
Turning to `CC[Si](OC(C)=O)(OC(C)=O)OC(C)=O`, the Potency result in [1], in assay [2], in [3], in assay [4] and in assay [5] was “inactive” in each case. Further, the Potency in assay [6] was 48.5 µM (active) and 48.6 µM (active); in assay [10] it was 35.6 µM (active).
For the compound `CCCCCCC(C)(C)S`, the Potency result in assay [1], in [2], in assay [3], in assay [4], in assay [5] and in [10] was “inactive” each time. Moreover, the Potency in assay [6] is 30.9 µM (active) and inactive.
For the compound `COC(=O)c1ccccc1O`, the Potency result in [1], in assay [2], in assay [3], in [4], in [5] and in assay [10] was “inactive” each time. Besides, the Potency in assay [6] was 34.4 µM (active) and inactive. In addition, the max activation in assay [7] was -0.564% (inactive). Besides, the outcome in assay [8] and in assay [9] was inactive.
`CS(=O)(=O)c1ccc([C@@H](O)[C@@H](CO)NC(=O)C(Cl)Cl)cc1`: the Potency entry in assay [1], in assay [2], in assay [3], in assay [4], in [5] and in assay [6] was “inactive” in each case. Also, the max activation in assay [7] was -0.108% (inactive). In addition, the outcome in assay [8] and in [9] was inactive. In addition, the Potency in assay [10] was 64.1 µM (active) and inactive.
